# About 8,600 (12%) of roughly 69,000 compounds showed an effect of 50% or more. Many of the other results were omitted from the sample, so strong results are more common in it than they were.
# Test system: Plasmodium berghei
# Test: Screen against P. berghei liver stage (PbLuc), transformed with Luciferase, at 10uM
# Assay type: functional, HepG2
# Details: tested at 10 uM
row,SMILES,INHIBITION [%]
1,COc1ccnc(CN2CCC=C(C(C)NC(C)=O)C2)c1OC (centres undefined),36.2
2,COc1ccc(N2CCN(C(=O)COc3nccc(C)n3)CC2)cc1,36.8
3,COc1ccc(OC2CCN(C(=O)[C@@H](N)Cc3c[nH]cn3)CC2)cc1,23.3
4,CCCN1CCC(CC(=O)NCc2cc(O)ncn2)CC1,28.7
5,O=C(NCc1cccnc1)[C@@H]1CC[C@@H]2[C@@H](CCN2c2ncc(F)cn2)O1,73
6,COCCCNC(=O)CN(C)C(=O)c1ccc(OC)cc1O,7.925
7,O=C(c1ccno1)N1CC[C@@H]2O[C@H](COCCN3CCCC3)CC[C@@H]21,4.27
8,CCc1noc(C2CCCCN2C(=O)c2cc(C)oc2C)n1 (centres undefined),78.1
9,O=C(CC1CCCC1)N1C[C@@H]2CCN(c3cccnc3)C[C@@H]2C1,60.7
10,N#Cc1ncn(CCS(=O)(=O)c2ccc(Br)cc2)n1,41.4
11,O=S(=O)(C1CC1)N1C[C@@H]2CN(Cc3ccoc3)CCO[C@@H]2C1,-64.1
12,CN(C)Cc1nnc2n1CCN(c1cnccn1)CC2,-4.02
13,CC(C(=O)NC1CCCCC1)N1CCc2[nH]nc(C(F)(F)F)c2C1 (centres undefined),-41.7
14,CCOCCN1CCN(CC(=O)N2CCC2)CC1CC (centres undefined),-20.2
15,CCOC(=O)N1CC(=O)N(Cc2cccc(OC)c2OC)CC(O)C1 (centres undefined),0.284
16,Cc1nn(C)c2cn(C(C)C(=O)NCc3cccc(F)c3)nc12 (centres undefined),58.2
17,N#CC1(C(=O)N2CCOC(c3ccc(F)cc3)C2)CCCCC1 (centres undefined),-14.2
18,CCC(=O)N1CCC(Cc2ccccc2-c2ccccc2F)(C(N)=O)C1 (centres undefined),29.2
19,Cn1ccc(CN2CCC(CC(=O)NC3CCCC3)CC2)cc1=O,27.2
20,CCc1nnc(CN2CCCCC2Cn2nc(C)nc2C)o1 (centres undefined),22.3
21,CCN1CCN(C(=O)c2ccc(Cn3ccccc3=O)o2)CC1,39.6
22,N#Cc1ccccc1CN1C[C@H]2CC[C@@H](C1)N(CC1CCC1)C2=O,42.6

row,SMILES,INHIBITION [%]
1,CCCc1nc(N2CCC(CCO)CC2)c2cnn(C)c2n1,60
2,CCN1CC2(CC1=O)CN(Cc1cnn(C)c1)CCN(C(=O)N(C)C)C2 (centres undefined),20.9
3,COC(=O)C1=NOC(Cc2cc(OC)c3c(c2)OCO3)C1 (centres undefined),10.7
4,O=C1CCCN1Cc1ncn2c1CN(Cc1cccs1)CCC2,21.8
5,NC(=O)COc1ccc(C2NC(=O)CN2Cc2ccc(Br)cc2)cc1 (centres undefined),15.9
6,Cn1cc(Br)c(C(=O)NCCCn2cc(Br)cn2)n1,-16.3
7,CN(C)Cc1cc(C2CCCCN2S(=O)(=O)c2cccc(Cl)c2)nn1C (centres undefined),37.8
8,CCCc1cc(CNc2cc(CCC)nc3ccnn23)on1,53.5
9,CCC1c2ccsc2CCN1Cc1cc2c(cc1OC)OCCO2 (centres undefined),69.4
10,Cc1nn(C)c(N(C)C)c1CNCc1ccc(OCCN(C)C)cc1,27.6
11,O=C(CN1CCC(C(=O)c2cc(F)ccc2F)CC1)NC1CCCC1,51.3
12,CCc1nnc2n1CCN(C(=O)c1ccc(C)c(S(N)(=O)=O)c1)C2,36.8
13,Cc1cc(C)n(CC2CN(CCOc3ccccc3C#N)CCO2)n1 (centres undefined),-10.6
14,O=C(c1cnccn1)N1CCOC2(CCN(Cc3ccsc3)CC2)C1,13.7
15,CS(=O)(=O)c1ccc(NCc2ccc(F)cc2)cn1,-32.7
16,Cc1cc(CN2CCN(Cc3ccc(C#N)cc3OC(F)F)CC2)no1,14.27
17,Cc1cnn(CCNCc2nnc(Cc3ccccc3)o2)c1,2.97
18,O=C(O)c1ccccc1-c1ccc(CN2CCCC(O)C2)cc1 (centres undefined),48.6
19,N#Cc1cccc(OCc2ccoc2C(=O)N2CCCCCC2)c1,5.91
20,O=C(NC1CC1)[C@H]1C[C@@H]2CCN(Cc3ccc4c(c3)OCO4)C[C@@H]2O1,61.1
21,CCOc1cc(CNCCCn2ccnc2)cc(Cl)c1OC,49.5
22,O=C(O)CN1CCC(F)(F)C2(CCN(c3ccccn3)C2)C1 (centres undefined),-4.02

row,SMILES,INHIBITION [%]
1,CCC(=O)N1CCN(CCn2cccn2)c2ncccc2C1,43
2,Cc1nccn1CCN(C)C(=O)C1CCN(C(=O)C2CCCC2)CC1,48.9
3,Cc1csc(C(C#N)C(=O)Nc2ccccc2)n1 (centres undefined),8.08
4,Cn1nccc1C(=O)N1C[C@@H]2CN(S(C)(=O)=O)CCO[C@@H]2C1,40.5
5,Cc1cc(C(=O)N2CCCC3(C=Cc4ccccc4O3)CC2)cc(=O)[nH]1 (centres undefined),-155
6,COC(=O)N1CCC(c2nnc(Cn3ccnc3)n2C)CC1,1.48
7,Cc1ncsc1COC(=O)c1cccc2c1OCCO2,77.9
8,CN(C)C(=O)CN1C[C@H]2CCN(C(=O)c3ccccc3)CC[C@H]2S1(=O)=O,44.2
9,Cc1cccc(C(=O)N2C[C@@H]3CC[C@H]2CN(S(=O)(=O)N(C)C)C3)n1,18.2
10,CC(CO)CN(Cc1ccccc1)C(=O)c1csc(CN(C)C)n1 (centres undefined),13.7
11,CCN(CC)c1ccc(C2c3c(n[nH]c3C)N=C3COC(=O)C32)cc1 (centres undefined),68.1
12,CCN1CC(CN(C)Cc2nc(-c3ccc(F)cc3F)oc2C)CC1=O (centres undefined),26.5
13,FC(F)(F)Oc1ccc(-c2noc([C@@H]3Cc4nc[nH]c4CN3)n2)cc1,64.8
14,CCc1nnc(CN2CCc3ccc(S(N)(=O)=O)cc32)o1,18
15,CC(C)CCN(C(=O)c1ccc(-n2ncc(C#N)c2N)cc1)C1CC1,19.5
16,CCc1nc(CN2CCCN(C(=O)COC)CC2)cs1,-61.4
17,O=S(=O)(NCC1OCCc2cn(Cc3ccccn3)nc21)C1CC1 (centres undefined),10.7
18,O=C(CCCc1nc(C2CC2)no1)N1CCCC(c2ccn[nH]2)C1 (centres undefined),52.6
19,CCc1n[nH]c(C2CN(C(=O)c3cc(C4CC4)on3)CCO2)n1 (centres undefined),-3.58
20,O=C(CCc1ccccc1F)N1CCC(Nc2cccnn2)CC1,1.78
21,Cc1ccc(CNc2cc(C(=O)N3CCOCC3)nc(C)n2)cc1,-3.72
22,CCc1cc(C(=O)N2CCCC(Cc3ccc(NC)nn3)C2)on1 (centres undefined),60.4

row,SMILES,INHIBITION [%]
1,Cn1[nH]c(CNc2cccc(Cl)c2)nc1=O,-0.473
2,CCN(c1ccc(C(=O)N2CCC(C)CC2)cc1)S(=O)(=O)CC,22.9
3,O=C(CCc1nc(-c2ccccc2)no1)N[C@H]1COC[C@@H]1N1CCCC1,-12.1
4,O=S1(=O)NCC2(CCN(c3ncccn3)CC2)COc2ccccc21,-21.2
5,O=C(c1ccc(O)cc1)N1C[C@@H]2CCN(c3cccnc3)C[C@@H]2C1,46.2
6,CCN1C[C@@H]2C[C@H](C(=O)NCc3cccnc3)[C@H](C1)O2,50
7,CCc1nnc2n1CCN(Cc1cc(Cl)c3c(c1)OCCCO3)C2,23.6
8,O=C(NC1=NCCCN1c1ccc(Cl)cc1)c1cccc(Cl)c1,15.1
9,O=C(CNC(=O)N1CCc2c([nH]c3ccc(Cl)cc23)C1)NC1CCCC1,-6.91
10,Cc1cnn(CC2CCCN2C(=O)Cc2ccc(C)nc2)c1 (centres undefined),17.4
11,CCc1cc(NC2CCC(O)CC2)n2nc(C)c(C)c2n1 (centres undefined),25.1
12,CCN(CC)S(=O)(=O)N1CCCN(CC2CCCO2)CC1 (centres undefined),41.7
13,COCCNC(=O)c1cc(-c2ccc3c(c2)CCO3)n[nH]1,-18.9
14,Cc1nccn1CCN1C(=O)CC2(CCCC2)CC1=O,56
15,CC(c1ccccc1F)N(C(=O)CSCC(N)=O)C1CC1 (centres undefined),35.9
16,Cc1occc1C(=O)NCC(=O)N(C)CCCOc1ccc(F)cc1,26.7
17,COc1ccc(-c2cc(C3(O)CCCC3)on2)cc1,-111
18,COc1coc(CN2CCCC(CCc3ccccc3F)C2)cc1=O (centres undefined),60.4
19,Cc1cccc(-c2cccc(CC3(C(=O)O)CCOCC3)c2)c1,13.5
20,O=C1CNc2ncnc(Nc3cnn(Cc4ccccc4)c3)c2N1,34.6
21,Cc1ccc(-c2n[nH]cc2CNCC2CCS(=O)(=O)C2)o1 (centres undefined),-29.4
22,CN1CC(C(=O)NCCc2ccc(F)c(Br)c2)CC1=O (centres undefined),-50.6

row,SMILES,INHIBITION [%]
1,O=C(NCCC1CN(Cc2c[nH]cn2)CCO1)c1ccccc1O (centres undefined),18.6
2,CCn1cc(-c2cc(C(F)F)n3nc(CCC(=O)O)nc3n2)cn1,33.7
3,CCNC(=O)CN1CCCC(c2ccc(C(=O)O)cc2)C1 (centres undefined),45
4,Cn1cc(CN2Cc3c(cnn3C)C(COCC3CC3)C2)cn1 (centres undefined),47.9
5,Cc1ncc2c(n1)CN(Cc1nc3c(F)cccc3[nH]1)CC2,0.902
6,CCCNC(=O)c1ccc(NC(=O)c2cccc(OCC)c2)cc1,23.5
7,CCn1ccnc1CN1CCN(CCc2ccccn2)CC1C (centres undefined),13.8
8,Cn1c2ccccc2c2ncn(CCCN3CCOCC3)c(=O)c21,29.1
9,CCCNC(=O)c1nn(CC)cc1NC(=O)c1c(C)nn(C)c1C,-4.56
10,Cc1cc(C(=O)O)c2c(Br)cccc2n1,8.7
11,Cc1nn(C)cc1Cn1c(=O)c(C)nc2ccccc21,-11.4
12,Cc1ccc(C2CCCN2CC(=O)N(CCC#N)c2ccccc2)cc1 (centres undefined),62.8
13,OCc1c(Cl)ncn1-c1ccccc1,46.4
14,Clc1cccc2c1CCN(Cc1nc(CC3CC3)no1)C2,50.5
15,O=C(Cc1ccc(O)cc1)N1CCCC(O)(CN2CCOCC2)CC1 (centres undefined),30.4
16,O=C(COCC1CC1)N1CCCC1c1nc(-c2ccccc2F)c[nH]1 (centres undefined),46.4
17,O=S(=O)(NCc1ccccc1)N1CCCN(c2ccncc2)CC1,71.3
18,CC(=O)NCCC(=O)NCc1cccnc1-n1cnc2ccccc21,60.1
19,CC(C)(C)OC(=O)N1CCCc2ccc(NCc3ncc[nH]3)cc21,51.8
20,O=C1CCC2(CCCN(c3ncc(F)cn3)CC2)N1Cc1ccccc1 (centres undefined),-2.17
21,COc1ccc(CN(Cc2cncn2C)CC2CCCO2)cc1OC (centres undefined),15.9
